# “And” between values parts separate entries of the source, which are not always exact repeats. Equal values may be shown once. Values without a mark were called inactive. Results filed as inconclusive are left out. A call without a number means that no potency is given here. The source made the active and inactive calls. Unless noted, the call rests on the fitted dose curve; in most records, active means well fitted curve in the direction sought with a large enough effect in the repeat runs; inconclusive means weak or mixed curves; inactive means no such curve, though single readings can be large; an effect the other way counts as inactive or inconclusive.
# What was measured:
# [1] = qHTS assay to identify small molecule antagonists of the estrogen receptor alpha (ER-alpha) signaling pathway using the BG1 cell line in the presence of 0.1 nM 17-beta-estradiol - cell viability counter screen (AID 1259241); further: nearly all actives have a fitted effect of over 40% in size
# Summary of the method: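 Estradiol-stimulated (0.1 nM) VM7Luc4E2 cells exposed to compounds 22 hr; viability measured by fluorescence of cleaved CellTiter-Fluor substrate after 30 min.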
# [2] = molecular target: Estrogen receptor (Homo sapiens) (UniProt P03372); test: qHTS assay to identify small molecule antagonists of the estrogen receptor alpha (ER-alpha) signaling pathway using the BG1 cell line in the presence of 0.1 nM 17-beta-estradiol (AID 1259244); further: nearly all actives have a fitted effect of over 50% in size; further: potency means the concentration at half of the fitted maximal effect
# Summary of the method: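 VM7Luc4E2; 4xERE-luciferase; 0.1 nM E2 final; 22 h co-incubation, 37C; ONE-Glo luminescence after 30 min at room temperature.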
# [3] = qHTS assay to identify small molecule HDAC inhibitors (AID 1259364); further: potency means the concentration at half of the fitted maximal effect;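 further: wild-type HCT-116 cells with endogenous class I/II HDAC activity; nearly all actives have a fitted effect of over 45% in size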
# Summary of the method: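 Relative class I and II HDAC activity is taken from the luminogenic signal in HCT-116 cells, with compound exposure 2 hr and reagent development 30 min at room temperature.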
# [4] = qHTS assay to identify small molecule HDAC inhibitors - cell viability counter screen (AID 1259365); further: nearly all actives have a fitted effect of over 50% in size; further: potency means the concentration at half of the fitted maximal effect
# Summary of the method: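 After overnight seeding at 1,500 cells per well, wild-type HCT-116 cultures took up compounds in DMSO for 2hr at 37 C. Viable cell content came from luminescence with CellTiter-Glo.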
# [5] = qHTS assay to identify small molecule agonists of the sonic hedgehog signaling (Shh) pathway - cell viability counter screen (AID 1259366); further: nearly all actives have a fitted effect of over 50% in size; further: potency means the concentration at half of the fitted maximal effect
# Summary of the method: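 Same-well cytotoxicity read. Gli1-Luc reporter 3T3 cells; compounds 24hr, 37C/5% CO2; CellTiter-Fluor fluorescence.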
# [6] = qHTS assay to identify small molecule agonists of the sonic hedgehog signaling (Shh) pathway (AID 1259368; calls by dose curve; further: nearly all actives have a fitted effect of over 15% in size; further: potency means the concentration at half of the fitted maximal effect)
# Summary of the method: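 Mouse fibroblast (NIH/3T3) reporter cells with stably integrated Gli1-Luc were treated 24 hr with compound; firefly luciferase luminescence served as the read-out.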
# [7] = qHTS assay to identify small molecule antagonists of the androgen receptor (AR) signaling pathway using the MDA cell line in the presence of 0.5 nM R1881 - cell viability counter screen (AID 1259242); further: nearly all actives have a fitted effect of over 45% in size; further: potency means the concentration at half of the fitted maximal effect
# Summary of the method: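 R1881 at 0.5 nM final stimulated MDA-kb2 cells during 16 hr compound treatment at 37C. Cytotoxicity read: CellTiter-Fluor fluorescence after 30 min.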
# [8] = molecular target: Androgen receptor (Homo sapiens) (UniProt P10275); test: qHTS assay to identify small molecule antagonists of the androgen receptor (AR) signaling pathway using the MDA cell line in the presence of 0.5 nM R1881 (AID 1259243); further: nearly all actives have a fitted effect of over 50% in size; further: potency means the concentration at half of the fitted maximal effect
# Summary of the method: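 We exposed MDA-kb2 cells to compounds under 0.5 nM R1881 stimulation for 16 hr at 37C and quantified MMTV-driven luciferase by luminescence.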
# [9] = qHTS assay to identify small molecule antagonists of the sonic hedgehog signaling (Shh) pathway - cell viability counter screen (AID 1259367); further: nearly all actives have a fitted effect of over 55% in size; further: potency means the concentration at half of the fitted maximal effect
# Summary of the method: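 NIH/3T3-derived Gli1-Luc reporter cells (2,000 per well) rested 4 hr at 37 C, then received DMSO compounds plus conditioned medium. After 23 hr of treatment, CellTiter-Fluor was added for 1 hr at 37C and fluorescence read.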
# [10] = qHTS assay to identify small molecule phospholipidosis (PLD) inducers (AID 1259344; active means well fitted curve in the direction sought with a large enough effect; an effect the other way counts as inactive or inconclusive)
# Summary of the method: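 HepG2 cells on collagen I, attached 4 h at 37 C, were co-treated with compound and LipidTOX Red dye for 24 h at 37 C, then fixed with paraformaldehyde plus Hoechst 33342 and imaged by high-content microscopy for phospholipid accumulation.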
# Chain of Estrogen receptor (Homo sapiens) (P03372 whole entry, looked up): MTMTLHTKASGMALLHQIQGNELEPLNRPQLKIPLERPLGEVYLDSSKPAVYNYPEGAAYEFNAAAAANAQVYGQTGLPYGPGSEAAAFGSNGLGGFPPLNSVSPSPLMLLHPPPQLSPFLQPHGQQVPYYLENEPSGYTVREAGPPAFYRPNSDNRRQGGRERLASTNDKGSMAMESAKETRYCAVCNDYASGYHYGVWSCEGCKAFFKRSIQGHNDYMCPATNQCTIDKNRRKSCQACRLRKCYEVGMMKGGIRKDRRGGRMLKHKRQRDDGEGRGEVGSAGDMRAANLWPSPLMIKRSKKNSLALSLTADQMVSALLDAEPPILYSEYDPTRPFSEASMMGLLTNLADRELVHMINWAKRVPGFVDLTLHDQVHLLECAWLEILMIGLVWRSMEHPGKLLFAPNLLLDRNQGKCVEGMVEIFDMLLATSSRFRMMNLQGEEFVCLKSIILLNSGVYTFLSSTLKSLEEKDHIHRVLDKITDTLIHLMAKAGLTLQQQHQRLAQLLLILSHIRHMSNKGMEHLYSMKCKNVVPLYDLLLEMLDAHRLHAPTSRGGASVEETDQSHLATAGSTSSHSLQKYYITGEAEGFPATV
# Chain of Androgen receptor (Homo sapiens) (P10275 whole entry, looked up): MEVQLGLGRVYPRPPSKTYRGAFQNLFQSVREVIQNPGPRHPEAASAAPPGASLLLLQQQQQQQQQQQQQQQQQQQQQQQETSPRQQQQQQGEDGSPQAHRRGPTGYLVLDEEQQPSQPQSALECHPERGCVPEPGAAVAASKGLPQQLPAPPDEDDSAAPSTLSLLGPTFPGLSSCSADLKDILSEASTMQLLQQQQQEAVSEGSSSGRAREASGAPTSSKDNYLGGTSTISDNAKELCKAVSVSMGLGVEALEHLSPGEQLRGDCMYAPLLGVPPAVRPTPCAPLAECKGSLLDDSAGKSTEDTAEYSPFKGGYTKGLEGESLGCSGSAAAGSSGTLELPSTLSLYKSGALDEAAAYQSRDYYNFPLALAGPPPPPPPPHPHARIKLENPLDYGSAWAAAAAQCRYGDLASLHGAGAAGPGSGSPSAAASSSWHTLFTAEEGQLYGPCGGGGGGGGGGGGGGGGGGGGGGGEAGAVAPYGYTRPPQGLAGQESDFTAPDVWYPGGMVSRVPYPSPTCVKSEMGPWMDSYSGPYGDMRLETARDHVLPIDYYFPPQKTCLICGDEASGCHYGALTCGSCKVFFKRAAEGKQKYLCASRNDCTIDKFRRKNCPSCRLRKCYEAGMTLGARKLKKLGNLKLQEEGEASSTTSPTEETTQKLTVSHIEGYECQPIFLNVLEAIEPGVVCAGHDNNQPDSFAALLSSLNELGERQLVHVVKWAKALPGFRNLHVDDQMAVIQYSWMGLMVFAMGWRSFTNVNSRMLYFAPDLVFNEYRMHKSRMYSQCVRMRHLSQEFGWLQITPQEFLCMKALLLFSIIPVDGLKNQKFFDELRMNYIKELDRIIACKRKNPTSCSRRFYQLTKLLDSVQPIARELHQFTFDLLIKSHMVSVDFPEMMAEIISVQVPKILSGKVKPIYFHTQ
SMILES,Potency [1],Potency [2],Potency [3],Potency [4],Potency [5],Potency [6],Potency [7],Potency [8],Potency [9],outcome [10],PLD induction [10]
Oc1cc(Cl)c(Cl)c(Cl)c1Cl,inactive,29.9 µM (active),inactive,inactive,inactive,inactive,–,–,–,–,–
O=c1[nH]c2cc(Cl)ccc2n1C1CCNCC1,–,inactive,inactive,inactive,–,inactive,inactive,inactive,inactive,–,–
CCOP(=S)(NC(C)C)Oc1ccccc1C(=O)OC(C)C (stereo unspecified),inactive,–,inactive,inactive,inactive,inactive,–,–,–,–,–
CC(C)=CCN1CC[C@@]2(C)c3cc(O)ccc3C[C@@H]1[C@@H]2C,–,inactive,inactive,inactive,inactive,inactive,inactive,–,inactive,inactive,–
COC(=O)N(OC)c1ccccc1COc1ccn(-c2ccc(Cl)cc2)n1,–,0.686 µM (active),inactive,inactive,inactive,inactive,2.17 µM (active),–,inactive,–,–
Oc1ccc(Cl)c(Cl)c1,–,inactive,inactive,inactive,inactive,inactive,inactive,–,inactive,–,–
Clc1ccc(C2(Cn3cncn3)OCCO2)c(Cl)c1,inactive,–,inactive,inactive,inactive,inactive,–,–,inactive,inactive,–
Oc1ccc([C@H]2CNCc3c2ccc(O)c3O)cc1O,–,inactive,inactive,inactive,inactive,inactive,inactive,–,inactive,–,-2.7% [at 7.66 µM]
C#CC1(O)CCCCC1,inactive,–,inactive,inactive,inactive,inactive,–,–,inactive,–,–
N#Cc1c[nH]cc1-c1cccc2c1OC(F)(F)O2,inactive,–,inactive,inactive,inactive,inactive,–,–,inactive,–,–
CC1CN1 (stereo unspecified),inactive,–,inactive,inactive,inactive,inactive,–,–,inactive,–,–
Cc1ccccc1OP(=O)(Oc1ccccc1C)Oc1ccccc1C,–,–,inactive,inactive,inactive,inactive,inactive,48.8 µM (active),–,–,–
O=C(Cl)c1ccccc1F,inactive,–,inactive,inactive,inactive,inactive,–,–,inactive,–,–
CC1(C)[C@H](/C=C2\CCSC2=O)[C@@H]1C(=O)OCc1coc(Cc2ccccc2)c1,inactive,–,inactive,inactive,inactive,inactive,–,–,inactive,–,–
CNC(=O)CSP(=O)(OC)OC,–,inactive,inactive,inactive,inactive,inactive,inactive,–,inactive,–,–
CN,inactive,–,inactive,inactive,inactive,inactive,–,–,inactive,–,–
O=S1(=O)OCC2C(CO1)C1(Cl)C(Cl)=C(Cl)C2(Cl)C1(Cl)Cl (stereo unspecified),inactive,54.5 µM (active),inactive,inactive,–,inactive,–,–,inactive,–,–
S=C=Nc1ccccc1,–,–,inactive,inactive,inactive,inactive,inactive,inactive,inactive,–,–
CCC[CH2][Sn]([CH2]CCC)([O]C(C)=O)[O]C(C)=O,–,0.617 µM (active),inactive,inactive,6.17 µM (active),inactive,0.347 µM (active),–,27.6 µM (active),–,–
Cc1ccc([N+](=O)[O-])[c]2c1[O][Hg]2,–,–,–,29.8 µM (active),2.66 µM (active),inactive,6.68 µM (active),2.37 µM (active),3.35 µM (active),–,–
O=S(=O)(NS(=O)(=O)C(F)(F)F)C(F)(F)F,inactive,–,inactive,inactive,inactive,inactive,–,–,inactive,–,–

SMILES,Potency [1],Potency [2],Potency [3],Potency [4],Potency [5],Potency [6],Potency [7],Potency [8],Potency [9],outcome [10],PLD induction [10]
Clc1ccc(C(Cl)(Cl)Cl)cc1Cl,–,–,15 µM (active),inactive,inactive,inactive,inactive,–,inactive,–,–
O=C(N[C@@H]1N=C(c2ccccc2F)c2cccc3c2N(CC3)C1=O)c1cc2ccccc2[nH]1,–,–,–,inactive,inactive,inactive,inactive,–,inactive,–,-5.27% [at 0.306 µM]
c1ccc2c(c1)cc1ccc3cccc4ccc2c1c34,–,–,inactive,inactive,–,inactive,inactive,–,inactive,–,–
CSC1=N[C@@](C)(c2ccccc2)C(=O)N1Nc1ccccc1,–,–,inactive,inactive,inactive,inactive,27.3 µM (active),–,inactive,–,–
c1cc[n+]2c(c1)-c1cccc[n+]1CC2,–,26.6 µM (active),inactive,inactive,–,inactive,inactive,–,inactive,–,–
CN(C)c1ccc(N)cc1,–,29.9 µM (active),23.7 µM (active),–,53.2 µM (active),–,–,–,–,–,–
CN1CCc2cc(Cl)c(O)cc2[C@H]2c3ccccc3CC[C@@H]21,–,–,inactive,inactive,4.73 µM (active),inactive,inactive,–,11.9 µM (active),inactive,–
CCC1COC(Cn2cncn2)(c2ccc(Cl)cc2Cl)O1 (stereo unspecified),–,–,inactive,inactive,inactive,inactive,–,–,inactive,–,–
COC(=O)c1cc(Oc2ccc(Cl)cc2Cl)ccc1[N+](=O)[O-],–,–,inactive,inactive,inactive,inactive,inactive,–,inactive,–,–
CCCCCCC[CH2][Sn]([Cl])([Cl])[CH2]CCCCCCC,–,inactive,inactive,inactive,inactive,–,–,–,inactive,–,–
O.O.O.O.O.O.O=S(=O)([O-])[O-].[Ni+2],–,–,inactive,inactive,inactive,inactive,inactive,–,inactive,–,–
O=[N+]([O-])c1cccc2cccc([N+](=O)[O-])c12,–,–,inactive,inactive,inactive,inactive,inactive,–,inactive,–,–
CCC(C)c1cccc(C(C)CC)c1O (stereo unspecified),–,inactive,inactive,inactive,–,inactive,inactive,–,inactive,–,–
Nc1ccccc1-c1ccccc1,–,inactive,–,inactive,inactive,inactive,inactive,–,inactive,–,–
CC(C)N(C(=O)SC/C(Cl)=C/Cl)C(C)C,–,–,inactive,inactive,inactive,inactive,inactive,–,inactive,–,–
COP(=S)(OC)Oc1nc(Cl)c(Cl)cc1Cl,–,inactive,inactive,inactive,inactive,inactive,inactive,–,inactive,–,–
BrCC(Br)(Br)Br,–,inactive,inactive,inactive,inactive,inactive,–,–,inactive,–,–
NC(=O)C(Cl)Cl,–,–,inactive,inactive,inactive,inactive,inactive,–,inactive,–,–
CCN1CCC2(CC1)COc1cc3c(cc12)N(C(=O)c1ccc(-c2ccc(-c4nnc(C)o4)cc2C)cc1)CC3,–,50.2 µM (active),inactive,inactive,63.3 µM (active),inactive,–,–,63.3 µM (active),–,–
CCC(C)Br (stereo unspecified),–,–,inactive,inactive,inactive,inactive,inactive,–,inactive,–,–
C#CCC1=C(C)C(OC(=O)C2C(C=C(C)C)C2(C)C)CC1=O (stereo unspecified),–,–,inactive,inactive,inactive,inactive,–,–,–,–,–

SMILES,Potency [1],Potency [2],Potency [3],Potency [4],Potency [5],Potency [6],Potency [7],Potency [8],Potency [9],outcome [10],PLD induction [10]
Oc1cccc(Cl)c1Cl,–,inactive,inactive,inactive,inactive,inactive,–,–,inactive,–,–
O=C(NC(=O)c1c(F)cccc1F)Nc1ccc(Oc2ccc(C(F)(F)F)cc2Cl)cc1F,–,–,inactive,inactive,inactive,inactive,–,–,inactive,–,–
Cc1c([N+](=O)[O-])cc2c(c1[N+](=O)[O-])C(C)(C)CC2(C)C,–,–,inactive,inactive,inactive,inactive,inactive,–,inactive,–,–
O=C1C[C@@H]2OCC=C3CN4CC[C@]56c7ccccc7N1[C@H]5[C@H]2[C@H]3C[C@H]46,–,–,inactive,inactive,–,inactive,–,–,–,inactive,–
O=C(Nc1ccc(F)cc1F)c1cccnc1Oc1cccc(C(F)(F)F)c1,–,–,inactive,inactive,inactive,inactive,–,–,inactive,–,–
Nc1ccc(N=Nc2ccccc2)cc1,–,inactive,8.63 µM (active),inactive,15.4 µM (active),4.86 µM (active),–,–,3.44 µM (active),inactive,–
CCCCN(CCCC)C(=S)S,–,inactive,inactive,inactive,inactive,inactive,inactive,–,–,–,–
COP(=O)(OC)Oc1ccc([N+](=O)[O-])cc1,–,–,inactive,inactive,inactive,inactive,inactive,–,inactive,–,–
CO/N=C(\C(=O)OC)c1ccccc1CO/N=C(\C)c1cccc(C(F)(F)F)c1,–,–,inactive,inactive,inactive,inactive,–,–,inactive,–,–
Nc1c(Cl)c(Cl)c(Cl)c(Cl)c1Cl,–,–,inactive,inactive,inactive,inactive,inactive,–,inactive,–,–
NC1CCC(CC2CCC(N)CC2)CC1 (stereo unspecified),–,inactive,inactive,inactive,–,inactive,–,–,–,–,–
c1ccc(N=NNc2ccccc2)cc1,–,inactive,15.9 µM (active) and 24.3 µM (active),inactive,inactive,inactive,–,–,inactive,–,–
COc1ccc2[nH]cc(CCN(C(C)C)C(C)C)c2c1,–,–,inactive,inactive,inactive,inactive,inactive,–,inactive,inactive,–
CC1=C2C[C@H]3[C@@H](CC=C4C[C@@H](O)CC[C@@]43C)[C@@H]2CC[C@]12O[C@@H]1C[C@H](C)CN[C@H]1[C@H]2C,–,inactive,inactive,inactive,inactive,inactive,–,inactive,inactive,–,–
CCCCC(CC)COC(=O)OOC(C)(C)C (stereo unspecified),–,–,inactive,inactive,inactive,inactive,inactive,–,inactive,–,–
CCc1cccc(C)c1N(C(=O)CCl)[C@@H](C)COC,–,–,inactive,inactive,inactive,inactive,inactive,–,inactive,–,–
CN1CCc2cc3c(cc2C1O)OCO3 (stereo unspecified),–,–,inactive,inactive,–,inactive,inactive,–,–,–,–
O.O.O.O.O.O.O.O=S(=O)([O-])[O-].[Co+2],–,–,inactive,inactive,–,61.5 µM (active),–,–,inactive,–,–
FC(F)C(F)(F)OCC(Cn1cncn1)c1ccc(Cl)cc1Cl (stereo unspecified),–,–,inactive,inactive,48.3 µM (active),inactive,inactive,–,–,–,–

# From PubChem BioAssay (Tox21)
